Experimental data taken from PubChem BioAssay AID1159580 (chemical genetic matrix, 2015).
In all, about 5,500 compounds went through this assay and about 2,000 (36%) were called active. About 18% were inconclusive and are not listed. Rule as the data show it: active = normalized growth mostly below about 0.91 (no sharp cut-off); inconclusive = no clear call, values can overlap the other calls; inactive = mostly above about 0.92. The list shows a part of the results.

Experiment: chemical genetic growth profiling, strain panel (AID 1159580);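 also: tested at 20 µM; growth read once vehicle control cultures reached saturation at 30 °C; 1 = growth at the plate median or of vehicle wells; lower values mean less growth of the strain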
Settings: S. cerevisiae deletion strains, growth OD

Measured: normalized growth

O=C(O)Cc1ccccc1I
inactive: locus YAL013W, strain DEP1, active compounds read low 1 | locus YBR229C, strain ROT2, active compounds read low 0.996 | locus YDL101C, strain DUN1, active compounds read low 0.99 | locus YDR150W, strain NUM1, active compounds read low 0.988 | locus YEL061C, strain CIN8, active compounds read low 1.02 | locus YGR078C, strain PAC10, active compounds read low 0.989 | locus YHR030C, strain SLT2, active compounds read low 1.06 | locus YHR087W, strain rtc3, active compounds read low 0.994 | locus YJL187C, strain SWE1, active compounds read low 0.952 | locus YJR043C, strain POL32, active compounds read low 1 | locus YJR075W, strain HOC1, active compounds read low 0.985 | locus YKL190W, strain CNB1, active compounds read low 1.02 | locus YLR039C, strain RIC1, active compounds read low 1.03 | locus YLR058C, strain SHM2 (second series), active compounds read low 1 | locus YLR085C, strain ARP6, active compounds read low 1.05 | locus YLR262C, strain YPT6, active compounds read low 1.05 | locus YML094W, strain GIM5, active compounds read low 1.01 | locus YMR219W, strain ESC1, active compounds read low 1.01 | locus YMR263W, strain SAP30, active compounds read low 1.01 | locus YNL153C, strain GIM3, active compounds read low 0.975 | locus YNL298W, strain CLA4 (second series), active compounds read low 1.07 | locus YNL322C, strain KRE1, active compounds read low 1 | locus YNR030W, strain Alg12, active compounds read low 1.03 | locus YOL006C, strain TOP1, active compounds read low 1.11 | locus YPL055C, strain LGE1, active compounds read low 0.978 | locus YPL241C, strain CIN2, active compounds read low 1.02 | locus YPR135W, strain CTF4, active compounds read low 1.05
